In PubChem BioAssay (Tox21):
Records with an inconclusive call do not appear. The source made the active and inactive calls. Unless noted, calls come from the whole dose curve; as a rule, active = well fitted curve in the direction sought with a large enough effect in the repeat runs; inconclusive = weak or mixed curves; inactive = no such curve, though single readings can be large; an effect the other way counts as inactive or inconclusive.

What was measured:
[1] = qHTS assay to identify small molecule antagonists of the androgen receptor (AR) signaling pathway using the MDA cell line in the presence of 0.5 nM R1881 - cell viability counter screen (AID 1259242); note: nearly all actives have a fitted effect of over 45% in size
Outline: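 Concentration-response screen of compounds for toxicity in MDA-kb2 reporter cells: 16 hr at 37C with 0.5 nM R1881, endpoint live-cell protease fluorescence measured in the reporter wells.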

[2] = molecular target: Estrogen receptor (Homo sapiens) (UniProt P03372); assay: qHTS assay to identify small molecule antagonists of the estrogen receptor alpha (ER-alpha) signaling pathway using the BG1 cell line in the presence of 0.1 nM 17-beta-estradiol (AID 1259244); note: nearly all actives have a fitted effect of over 50% in size
Outline: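 Compounds were tested against 0.1 nM (final) 17beta-estradiol in VM7Luc4E2 cells, which express full-length ER-alpha and an ERE-luciferase reporter; luminescence was recorded following 22 h exposure.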

[3] = qHTS assay to identify small molecule phospholipidosis (PLD) inducers (AID 1259344; active = well fitted curve in the direction sought with a large enough effect; an effect the other way counts as inactive or inconclusive)
Outline: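 Image-based: LipidTOX Red pit count/intensity per well and per cell; HepG2, 24 h compound at 37 C, PFA fixation, Hoechst counterstain.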

[4] = qHTS assay to identify small molecule HDAC inhibitors (AID 1259364);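 note: wild-type HCT-116 cells with endogenous class I/II HDAC activity; top concentration of the series differs between compounds; nearly all actives have a fitted effect of over 45% in size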
Outline: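 Screening used wild-type human colon HCT-116 cells incubated overnight, dosed with compounds for 2 hours, and assayed with a homogeneous luminogenic HDAC I/II reagent for 30 minutes at room temperature.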

[5] = qHTS assay to identify small molecule HDAC inhibitors - cell viability counter screen (AID 1259365); note: series mostly up to about 92 µM; nearly all actives have a fitted effect of over 50% in size
Outline: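 Measured quantity is CellTiter-Glo luminescence from wild-type HCT-116 cells after compound incubation of 2hr at 37C, 5% CO2; reagent developed 30min at room temperature.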

[6] = qHTS assay to identify small molecule agonists of the sonic hedgehog signaling (Shh) pathway - cell viability counter screen (AID 1259366); note: nearly all actives have a fitted effect of over 50% in size
Outline: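 In quantitative high-throughput format, 3T3 Gli1-Luc cells were exposed to compounds for 24hr and multiplexed for viability using CellTiter-Fluor, incubated 1hr at 37C before the fluorescence read.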

[7] = qHTS assay to identify small molecule antagonists of the sonic hedgehog signaling (Shh) pathway - cell viability counter screen (AID 1259367); note: nearly all actives have a fitted effect of over 55% in size
Outline: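 Tox21 library chemicals were tested on a Gli1-Luc NIH/3T3 clone (2,000 cells/well) stimulated by conditioned medium; viability was quantified as fluorescence from CellTiter-Fluor reagent added at 23 hr.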

[8] = qHTS assay to identify small molecule agonists of the sonic hedgehog signaling (Shh) pathway (AID 1259368; calls by dose curve;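 note: NIH/3T3-derived 3T3Gli1-Luc cells carrying a stable Gli1-driven firefly luciferase reporter; series mostly up to about 92 µM; nearly all actives have a fitted effect of over 15% in size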)
Outline: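 Hedgehog pathway agonism scored by increased firefly luciferase luminescence in 3T3Gli1-Luc cells treated 24 hr at 37 C; detection used a 30 min room-temperature reagent incubation.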

[9] = qHTS assay to identify small molecule antagonists of the sonic hedgehog signaling (Shh) pathway (AID 1259369; calls by dose curve; note: nearly all actives have a fitted effect of over 45% in size)
Outline: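 NIH/3T3 stable Gli1-Luc clone, 2,000 cells/well, 4hr settle; cpd + conditioned medium 24hr; Luc reagent 30min RT; luminescence.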

[10] = molecular target: Estrogen receptor beta (Homo sapiens) (UniProt Q92731); assay: qHTS assay to identify small molecule antagonists of the estrogen receptor beta (ER-beta) signaling pathway (AID 1259378; active = well fitted inhibition curve with a large enough effect in the signal ratio in the repeat runs, not every such curve was filed as active; the % refers to the signal ratio)
Outline: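 ER-beta-UAS-bla HEK293T cells in 2% charcoal-stripped FBS medium treated with compound plus 1nM final 17-beta-estradiol for 16 hr at 37C. Beta-lactamase reporter read by FRET substrate fluorescence after 2 hours at room temperature.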

[11] = qHTS assay to identify small molecule agonists of the androgen receptor (AR) signaling pathway in the presence of an antagonist - cell viability counter screen (AID 1259379);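 note: MDA-kb2 human breast cancer cells carrying an MMTV luciferase reporter; series mostly up to about 92 µM; nearly all actives have a fitted effect of over 25% in size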
Outline: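 MDA-kb2 viability measured by CellTiter-Fluor fluorescence in the same wells as the luciferase signal; nilutamide 3.0uM final; 15-point compound titration; 16 hr at 37C.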

[12] = qHTS assay to identify small molecule agonists of the estrogen receptor beta (ER-beta) signaling pathway - cell viability counter screen (AID 1259380); note: nearly all actives have a fitted effect of over 30% in size
Outline: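 Measured: luminescence from CellTiter-Glo after 30 min at room temperature, added to wells already read for the LiveBLAzer FRET reporter (2 hr substrate); ER-beta-UAS-bla HEK293T cells had 16 hr compound treatment at 37C, 5% CO2.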

[13] = qHTS assay to identify small molecule antagonists of the estrogen receptor beta (ER-beta) signaling pathway - cell viability counter screen (AID 1259382); note: series mostly up to about 92 µM; nearly all actives have a fitted effect of over 55% in size
Outline: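 Readout: luminescence, CellTiter-Glo, same wells as bla assay. System: ER-beta-UAS-bla GripTite HEK293T, 2% charcoal-stripped FBS. Exposure: compounds plus 1nM 17-beta-estradiol, 16 hr, 37C.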

[14] = molecular target: Estrogen receptor (Homo sapiens) (UniProt P03372); assay: qHTS assay to identify small molecule agonists of the estrogen receptor alpha (ER-alpha) signaling pathway in the presence of an antagonist (AID 1259383; calls by dose curve; note: top concentration of the series differs between compounds; nearly all actives have a fitted effect of over 15% in size)
Outline: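 Quantitative HTS confirmation: compounds titrated at 15 concentrations onto estrogen-deprived VM7Luc4E2 cells carrying a four-ERE luciferase construct, with ICI-182,780 present at 10.0nM final. Signal is luminescence after 22hr exposure.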

[15] = qHTS assay to identify small molecule agonists or antagonists of the thyroid stimulating hormone receptor (TSHR) signaling pathway - wild type cell line counter screen (AID 1259384; calls by dose curve)
Outline: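 Wild-type Hek293 cells, 800/well, 18 h at 37C, then compound with Ro20-1724 for 30 min RT. cAMP by HTRF (cAMP-d2/anti-cAMP cryptate), 1 h RT, fluorescence read. 15 concentrations, triplicates.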

[16] = molecular target: Thyrotropin receptor (Homo sapiens) (UniProt P16473); assay: qHTS assay to identify small molecule antagonists of the thyroid stimulating hormone receptor (TSHR) signaling pathway (AID 1259385; calls by dose curve; note: nearly all actives have a fitted effect of over 20% in size)
Outline: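 TSHR-HEK293 cells (800/well) plated 18 h, then compounds with Ro20-1724 and TSH at 1.5 ng/mL final, 30 min at room temperature. cAMP quantified by HTRF (cAMP-d2/anti-cAMP-cryptate, 1 h); 15 concentrations in triplicate.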

[17] = qHTS assay to identify small molecule agonists of the estrogen receptor alpha (ER-alpha) signaling pathway in the presence of an antagonist - cell viability counter screen (AID 1259386);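 note: series mostly up to about 92 µM; cells exposed to compounds for 22 h at 37 °C before the viability read; nearly all actives have a fitted effect of over 30% in size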
Outline: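 The test measures whether compounds kill ER-alpha reporter cells (VM7Luc4E2) under antagonist co-treatment (ICI-182,780, 10.0nM). Fluorescence from CellTiter-Fluor is read after a 22hr exposure.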

[18] = molecular target: Estrogen receptor beta (Homo sapiens) (UniProt Q92731); assay: qHTS assay to identify small molecule agonists of the estrogen receptor beta (ER-beta) signaling pathway (AID 1259377; active = well fitted activation curve with a large enough effect in the signal ratio in the repeat runs, not every such curve was filed as active; the % refers to the signal ratio)
Outline: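 Reporter cells (HEK293T, ER-beta-UAS-bla) receive compounds or DMSO after a 6 hr pre-incubation. They then incubate 16 hr at 37C/5% CO2, and fluorescence from LiveBLAzer B/G substrate is measured after 2 hours at room temperature.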

Measured: Potency

Sequence of Estrogen receptor beta (Homo sapiens) (Q92731 whole entry, looked up): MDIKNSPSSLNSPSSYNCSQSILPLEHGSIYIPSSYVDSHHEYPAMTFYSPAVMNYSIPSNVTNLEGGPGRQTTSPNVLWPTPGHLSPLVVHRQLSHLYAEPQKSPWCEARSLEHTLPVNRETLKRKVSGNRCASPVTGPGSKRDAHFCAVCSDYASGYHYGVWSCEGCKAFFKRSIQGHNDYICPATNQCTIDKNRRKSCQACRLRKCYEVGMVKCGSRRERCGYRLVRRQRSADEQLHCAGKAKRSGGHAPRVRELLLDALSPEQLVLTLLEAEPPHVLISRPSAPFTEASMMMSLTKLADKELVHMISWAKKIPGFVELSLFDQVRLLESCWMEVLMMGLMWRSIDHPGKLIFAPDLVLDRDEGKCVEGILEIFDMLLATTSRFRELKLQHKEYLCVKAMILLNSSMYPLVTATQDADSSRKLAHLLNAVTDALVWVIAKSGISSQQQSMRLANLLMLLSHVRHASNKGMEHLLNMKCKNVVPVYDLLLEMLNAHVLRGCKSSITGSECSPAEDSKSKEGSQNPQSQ
Sequence of Thyrotropin receptor (Homo sapiens) (P16473 whole entry, looked up): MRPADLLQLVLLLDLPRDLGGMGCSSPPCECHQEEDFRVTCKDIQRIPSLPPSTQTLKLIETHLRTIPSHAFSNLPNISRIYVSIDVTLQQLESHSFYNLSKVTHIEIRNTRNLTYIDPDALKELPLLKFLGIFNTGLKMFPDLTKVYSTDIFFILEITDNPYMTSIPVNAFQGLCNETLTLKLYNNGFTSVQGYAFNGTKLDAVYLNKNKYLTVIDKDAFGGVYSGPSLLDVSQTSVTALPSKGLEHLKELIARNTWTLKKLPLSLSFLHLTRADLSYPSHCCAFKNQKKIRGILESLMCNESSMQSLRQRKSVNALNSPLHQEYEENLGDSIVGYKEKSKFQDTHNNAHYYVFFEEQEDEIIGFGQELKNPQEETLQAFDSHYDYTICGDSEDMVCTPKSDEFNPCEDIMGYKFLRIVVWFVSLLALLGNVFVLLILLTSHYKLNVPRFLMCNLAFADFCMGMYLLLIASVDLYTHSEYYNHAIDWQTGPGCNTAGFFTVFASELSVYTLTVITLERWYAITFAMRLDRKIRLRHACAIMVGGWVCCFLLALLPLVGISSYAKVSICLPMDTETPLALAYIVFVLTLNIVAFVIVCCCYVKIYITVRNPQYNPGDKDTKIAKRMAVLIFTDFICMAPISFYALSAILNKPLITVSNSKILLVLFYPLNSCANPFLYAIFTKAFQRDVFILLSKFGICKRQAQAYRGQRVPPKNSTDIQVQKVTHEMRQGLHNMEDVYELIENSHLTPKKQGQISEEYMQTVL
Sequence of Estrogen receptor (Homo sapiens) (P03372 whole entry, looked up): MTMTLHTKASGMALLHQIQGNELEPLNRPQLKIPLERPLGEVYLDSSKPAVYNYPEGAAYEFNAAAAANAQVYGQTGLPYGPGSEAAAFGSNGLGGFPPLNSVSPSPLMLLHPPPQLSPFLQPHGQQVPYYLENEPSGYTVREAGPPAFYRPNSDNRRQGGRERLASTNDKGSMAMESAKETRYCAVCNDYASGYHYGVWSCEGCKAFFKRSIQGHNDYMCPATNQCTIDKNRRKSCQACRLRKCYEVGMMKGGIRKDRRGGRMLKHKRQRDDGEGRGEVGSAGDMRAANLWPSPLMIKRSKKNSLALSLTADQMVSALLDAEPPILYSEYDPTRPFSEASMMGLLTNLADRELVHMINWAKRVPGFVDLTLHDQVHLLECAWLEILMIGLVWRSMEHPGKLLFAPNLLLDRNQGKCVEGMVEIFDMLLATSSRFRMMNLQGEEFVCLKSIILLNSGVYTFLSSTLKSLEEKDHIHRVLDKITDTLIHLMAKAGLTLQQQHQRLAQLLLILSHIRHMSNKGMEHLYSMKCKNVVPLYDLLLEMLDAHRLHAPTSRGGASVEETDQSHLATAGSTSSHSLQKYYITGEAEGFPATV

CCN(CC)CC1CCCCN1CC(=O)N1c2ccccc2C(=O)Nc2cccnc21 (stereo unspecified)
not listed: [18]
inactive: all other assays above

O=C1C=CC(=O)O1
not listed: [3] | [15]
inactive: all other assays above

CC(C)(CO)[C@@H](O)C(=O)NCCC(=O)O
not listed: [5] | [10] | [18]
inactive: all other assays above

CCCCCCCCOC(=O)CCCCCCCCC(=O)OCCCCCCCC
not listed: [3] | [15] | [16]
inactive: all other assays above

Cc1cccc(C)c1NC(=O)CN1CCCCCC1
not listed: [15] | [18]
inactive: all other assays above

Cc1c[nH]c(=S)[nH]c1=O
not listed: [3] | [15] | [16]
inactive: all other assays above

FC(F)(F)C(F)(F)C(F)(F)C(F)(F)C(F)(F)C(F)(F)C(F)(F)C(F)(F)Br
not listed: [10]
inactive: all other assays above

CO[C@@]1(NC(=O)CSCC#N)C(=O)N2C(C(=O)O)=C(CSc3nnnn3C)CS[C@@H]21
not listed: [10] | [15] | [16]
inactive: all other assays above
